We go through seven compounds from PubChem BioAssay.

“And” between values parts separate entries of the source, which are not always exact repeats. Identical values can stand only once. Results filed as inconclusive are left out. The source made the active and inactive calls.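 The calls were made as follows, unless noted: active = normalized viability below 100% at a tested concentration; inactive = the rest.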

Experiment [1] in a line: growth inhibition of DIPG glioma cells, dose response, cell-based, SU-DIPG-XVII, MIPE5.0, CellTiter-Glo, qHTS (AID 1347060; cut-off not given, nearly all actives have AC50 up to about 26 µM;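 as to AC50: cells exposed to compound for 48 hours before viability readout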). The conditions noted are these: SU-DIPG-XVII viability, CellTiter-Glo ATP luminescence. A general note: Cellular ATP, detected with luciferase, serves as a proxy for viable cell number.
Experiment [2] can be described thus: growth inhibition of DIPG glioma cells, dose response, cell-based, SU-DIPG-XIII, MIPE4.0, CellTiter-Glo, qHTS (AID 1347061; cut-off not given, nearly all actives have AC50 up to about 37 µM;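 also: cells exposed to compound for 48 hours before readout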). The settings on record: SU-DIPG-XIII viability, CellTiter-Glo ATP luminescence.
Experiment [3] in a line: growth inhibition of DIPG glioma cells, dose response, cell-based, SU-DIPG-IV, MIPE4.0, CellTiter-Glo, qHTS (AID 1347063; cut-off not given, nearly all actives have AC50 up to about 30 µM;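 also: compound exposure lasted 48 hours before the viability readout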). The conditions noted are these: SU-DIPG-IV viability, CellTiter-Glo ATP luminescence.
A short description of experiment [4]: growth inhibition of DIPG glioma cells, dose response, cell-based, SU-DIPG-XIII, MIPE5.0, CellTiter-Glo, qHTS (AID 1347064; cut-off not given, nearly all actives have AC50 up to about 23 µM;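 as to AC50: cells exposed to compound for 48 hours before the viability read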). The settings on record: SU-DIPG-XIII viability, CellTiter-Glo ATP luminescence.
Experiment [5] in a line: viability loss in pontine glioma line – cell-based, SU-DIPG-XXV, MIPE5.0, CellTiter-Glo, qHTS, dose response (AID 1347065; cut-off not given, nearly all actives have AC50 up to about 26 µM;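 also: cells exposed to compound for 48 hours before ATP readout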). The conditions noted are these: CellTiter-Glo ATP luminescence.
Experiment [6] is described as follows: SU-DIPG-VI glioma cell viability, MIPE4.0 library, CellTiter-Glo luminescence, qHTS (AID 1347066; cut-off not given, nearly all actives have AC50 up to about 30 µM;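 also: cells exposed to compound for 48 hours before readout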). The settings on record: CellTiter-Glo ATP luminescence.
The nature of experiment [7]: JHH-DIPG-1 glioma cell viability, MIPE5.0 library, CellTiter-Glo luminescence, qHTS (AID 1347067; cut-off not given, nearly all actives have AC50 up to about 26 µM;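 also: cells exposed to compound for 48 hours before readout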). The settings on record: JHH-DIPG-1 glioma viability, CellTiter-Glo ATP luminescence.
The nature of experiment [8]: SU-DIPG-XXV glioma cell viability, MIPE5.0 library, qHTS (AID 1347068; cut-off not given, nearly all actives have IC50 up to about 30 µM;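 as to IC50: cells exposed to compound for 48 hours before viability readout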).
Experiment [9] can be described thus: growth inhibition of DIPG glioma cells, dose response, cell-based, JHH-DIPG-1, MIPE4.0, CellTiter-Glo, qHTS (AID 1347062; cut-off not given, nearly all actives have AC50 up to about 27 µM). The settings on record: JHH-DIPG-1 viability, CellTiter-Glo ATP luminescence.
A short description of experiment [10]: sensitizers of A549 cells to miR-34 induction, primary screen, imaging, A549 dox-inducible miR-34, nuclei and caspase counts (AID 1347080;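 active = compounds whose cell count with miR-34 switched on is under 0.7 times the count with it off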). The conditions noted are these: A549 miR-34 inducible, Hoechst nuclei count, 48 h.
Experiment [11] in a line: survival rescue of mitochondrial mutant cells in low glucose, primary screen, MELAS cybrids, Rieske KO mouse fibroblasts, CellTiter-Glo (AID 1508586;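 active = mean z-score across replicates of 1.96 or higher in either the MELAS or the Rieske mutant cell line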;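 also: z relative to plate mean and SD of compound and empty wells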).
Experiment [12] in a line: modifiers of HSF1 nuclear foci, imaging, Selleck Cancer Library (AID 1347162; in the data active = plate-normalised HSF1 focus index below about 0.46). The settings on record: human cells, at 10 µM; SSMD: measured here: HSF1 foci SSMD mean; cell count: measured here: cell number; plate-normalised HSF1 focus index: stronger effect = lower value.
A short description of experiment [13]: ovarian cancer cell viability with rucaparib, profiling panel, oncology-focused library, rucaparib conditional (AID 1508598). The conditions noted are these: patient-derived ovarian cancer cells, CellTiter-Glo viability, 144 h, stronger effect = lower value.

As to `CC[C@H](NC(=O)[C@H](C)NC)C(=O)N1C[C@@H](O)C[C@H]1Cc1c(-c2[nH]c3cc(F)ccc3c2C[C@@H]2C[C@H](O)CN2C(=O)[C@H](CC)NC(=O)[C@H](C)NC)[nH]c2cc(F)ccc12`, the compound was classed as inactive in experiment [1], in experiment [2], in experiment [4], in experiment [5], in experiment [6] and in [7]. Further, in experiment [8], the outcome was inactive. For the same compound, the AC50 (commonly the concentration at which the activity in the assay is half-maximal) in experiment [3] is 0.0662 µM (active).
For the compound `O=c1c(O)c(-c2cc(O)c(O)c(O)c2)oc2cc(O)cc(O)c12`, the call in experiment [1], in [2], in experiment [9], in experiment [5], in experiment [6] and in [7] was inactive. Besides, the fold change in experiment [10] (stronger effect = lower value, cell number ratio, induced over uninduced) is 1.07 (inactive) and 0.861 (inactive) and 0.936 (inactive); in [10] (measured here: relative caspase fold change +Dox/-Dox) it was 0.806 and 1.45 and 0.825. The cell count was 8570 and 8710 and 9810 in experiment [10] (measured here: total cells with miR-34 induction, stronger effect = lower value); 8020 and 10100 and 10500 in experiment [10] (measured here: total cells without miR-34 induction). Besides, the z-score in experiment [11] (MELAS cybrid survival, CellTiter-Glo 48 h, stronger effect = higher value) was -0.358 (inactive); in experiment [11] (Rieske KO mouse fibroblast survival, CellTiter-Glo 72 h), 0.188.
For the compound `c1cc(-c2sc(-c3ccncc3)c(-c3ccncc3)c2-c2ccncc2)ccn1`, the result in experiment [1], in experiment [2], in [9], in [5], in experiment [6] and in experiment [7] was inactive. Also, the call in [8] was inactive.
Take `Cc1cc(Nc2nc(N[C@@H](C)c3ccc(F)cc3)c(C#N)cc2F)n[nH]1`: the AC50 was 0.934 µM (active) in experiment [1]; 20.9 µM (active) in [2]; 5.9 µM (active) in [3]; 4.68 µM (active) in [4]; 1.32 µM (active) in [5]; 23.5 µM (active) in [6]. Also, in experiment [7], the AC50 is 5.9 µM (active). In addition, the 50% inhibitory concentration (IC50) (as a rule, the concentration at which inhibition is half-maximal) in experiment [8] is 5.25 µM (active).
Consider `C[C@@]1(C(=O)Nc2ccc(F)nc2)CCCN1c1nc(Nc2cc(C3CC3)[nH]n2)c2cccn2n1`, for which the AC50 in experiment [1] was 0.263 µM (active); in [2], 7.43 µM (active); in [3] it was 0.0833 µM (active); in [4] it was 0.0209 µM (active); in experiment [5], 0.0132 µM (active); in experiment [7], 0.186 µM (active). Moreover, the half-maximal inhibitory concentration (IC50) in experiment [8] is 0.0742 µM (active).
Consider `C=C1CCC2[C@](C)(CO)C(O)CC[C@]2(C)C1C/C=C1/C(=O)OCC1O` (some centres undefined), for which the concentration at half-maximal activity (AC50) in experiment [1] is 16.6 µM (active); in experiment [4] it was 16.6 µM (active); in experiment [5] it was 13.2 µM (active); in experiment [7] it was 13.2 µM (active). Further, the result in [2], in experiment [3] and in [6] was inactive.
Turning to `Cc1ccc([C@@H]2O[C@H](CO)[C@@H](O)[C@H](O)[C@H]2O)cc1Cc1ccc(-c2ccc(F)cc2)s1`, the outcome in experiment [1], in experiment [2], in experiment [9], in [4] and in [6] was inactive. Also, the SSMD in experiment [12] was determined as 0.238. This compound also came in with a cell count in [12] of 7420. Moreover, the plate-normalised HSF1 focus index in experiment [12] is 1.01 (inactive). Also, the viability (in general, a read-out of living cells in per cent, often relative to untreated cells) in [13] (at 0.000305 µM, OCI-C5x cells, with rucaparib 10 µM, 100% = cells with rucaparib alone) was 120% (inactive); in experiment [13] (at 0.000305 µM, OCI-C5x cells, without rucaparib), 109% (inactive); in experiment [13] (at 0.000305 µM, OCI-P5x cells, with rucaparib 20 µM, 100% = cells with rucaparib alone), 98.8% (active); in [13] (at 0.000305 µM, OCI-P5x cells, without rucaparib), 97.6% (active); in experiment [13] (at 0.00122 µM, OCI-C5x cells, with rucaparib 10 µM, 100% = cells with rucaparib alone) it was 120% (inactive); in [13] (at 0.00122 µM, OCI-C5x cells, without rucaparib) it was 120% (inactive). Further, the viability is 109% (inactive) in experiment [13] (at 0.00122 µM, OCI-P5x cells, with rucaparib 20 µM, 100% = cells with rucaparib alone); 93.8% (active) in [13] (at 0.00122 µM, OCI-P5x cells, without rucaparib); 115% (inactive) in experiment [13] (at 0.00488 µM, OCI-C5x cells, with rucaparib 10 µM, 100% = cells with rucaparib alone); 118% (inactive) in experiment [13] (at 0.00488 µM, OCI-C5x cells, without rucaparib); 108% (inactive) in experiment [13] (at 0.00488 µM, OCI-P5x cells, with rucaparib 20 µM, 100% = cells with rucaparib alone); 99.4% (active) in [13] (at 0.00488 µM, OCI-P5x cells, without rucaparib). For the same compound, the viability was 105% (inactive) in experiment [13] (at 0.0195 µM, OCI-C5x cells, with rucaparib 10 µM, 100% = cells with rucaparib alone); 108% (inactive) in [13] (at 0.0195 µM, OCI-C5x cells, without rucaparib); 108% (inactive) in experiment [13] (at 0.0195 µM, OCI-P5x cells, with rucaparib 20 µM, 100% = cells with rucaparib alone); 103% (inactive) in [13] (at 0.0195 µM, OCI-P5x cells, without rucaparib); 114% (inactive) in experiment [13] (at 0.0781 µM, OCI-C5x cells, with rucaparib 10 µM, 100% = cells with rucaparib alone); 128% (inactive) in experiment [13] (at 0.0781 µM, OCI-C5x cells, without rucaparib). The viability in [13] (at 0.0781 µM, OCI-P5x cells, with rucaparib 20 µM, 100% = cells with rucaparib alone) was 109% (inactive); in [13] (at 0.0781 µM, OCI-P5x cells, without rucaparib), 102% (inactive); in [13] (at 0.313 µM, OCI-C5x cells, with rucaparib 10 µM, 100% = cells with rucaparib alone), 117% (inactive); in experiment [13] (at 0.313 µM, OCI-C5x cells, without rucaparib) it was 122% (inactive).
